Screening results: PubChem BioAssay, ICCB-Longwood Screening Facility, Harvard Medical School
Mtb MenB inh – inhibitors of Mycobacterium tuberculosis MenB enzyme | MenB enzyme assay, absorbance read-out | actives 0.43% (n = 100,000) | inhibition, % (test concentration not listed) | P9WNP5; in the data active means inhibition above about 21%, passing the limit was not always enough
PV pol inh – poliovirus RNA polymerase inhibition; P03300; % elongation, % (compound at 16.7 µg/mL); actives 0.66% (n = 150,000); poliovirus polymerase elongation, fluorescence polarization; stronger effect = lower value; AID 588519; in the data active means % elongation below about 90%
Target sequence (P03300 1749-2209 limits assumed): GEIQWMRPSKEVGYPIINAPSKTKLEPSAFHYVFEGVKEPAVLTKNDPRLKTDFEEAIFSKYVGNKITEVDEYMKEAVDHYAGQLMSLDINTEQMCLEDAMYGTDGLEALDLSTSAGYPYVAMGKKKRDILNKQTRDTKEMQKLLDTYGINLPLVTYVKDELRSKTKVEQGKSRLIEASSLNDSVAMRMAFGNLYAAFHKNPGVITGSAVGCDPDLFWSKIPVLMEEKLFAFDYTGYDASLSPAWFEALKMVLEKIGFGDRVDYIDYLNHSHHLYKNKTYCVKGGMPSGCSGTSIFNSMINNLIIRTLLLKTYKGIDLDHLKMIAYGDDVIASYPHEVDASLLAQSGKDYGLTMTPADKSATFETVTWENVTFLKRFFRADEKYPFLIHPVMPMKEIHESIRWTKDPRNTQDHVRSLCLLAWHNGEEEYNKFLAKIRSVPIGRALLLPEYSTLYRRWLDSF
MbtI inh – inhibitors of Mycobacterium tuberculosis siderophore enzyme MbtI | P9WFX0 | purified MbtI enzyme, fluorescence intensity read-out | inhibition, % (concentration not given with the values) | actives 0.89% (n = 100,000); in the data active means inhibition mostly above about 56%, no sharp cut-off; inactive means mostly below about 77%
Starred values were filed as active, the others as inactive; . = no result given. An excerpt weighted towards active compounds, which were near 1.4% of everything screened.

SMILES | Mtb MenB inh | PV pol inh | MbtI inh
COc1ccc(NC(=O)Nc2cn(CC(C)C)c(=O)c3ccccc23)c(OC)c1 | . | 94.0 | .
COc1ccc(-c2nnc(SCC(N)=O)n2C2CCCCC2)cc1OC | -4.4 | 102.0 | -5.6
O=C(Nc1ccc(F)cc1F)c1cc(-c2ccc(Cl)cc2)on1 | . | 103.0 | .
O=S(=O)(NC1CCc2ccccc21)c1ccc(S(=O)(=O)N2CCCC2)cc1 (centres undefined) | 39.3* | 102.0 | -4.8
O=C(c1cc2ccccc2oc1=O)N1CCCC1 | 37.8 | 98.0 | 24.8
CC1Cc2ccccc2N1C(=O)c1nc2ccccc2s1 (centres undefined) | -7.2 | 102.0 | -7.4
O=C(NCCSc1nnnn1-c1ccccc1)c1ccccc1 | -13.3 | 103.0 | -4.5
COc1ccccc1-c1nnc(SCC(=O)c2ccc(F)cc2)n1-c1ccccc1 | . | 83.0* | .
CC(C)c1ccc(N2C(=O)C=CC2=O)cc1 | -1.1 | 100.0 | 101.3*
CC(=O)N1CCC(N(Cc2ccco2)C(=O)NC23CC4CC(CC(C4)C2)C3)CC1 | -6.5 | 101.0 | -15.9
O=C1OCC(CO)N1c1ccccc1 (centres undefined) | -43.1 | 90.0* | .
CC1CCN(Cc2ccc(NC(=O)Nc3cn(C)c(=O)c4ccccc34)cc2)CC1 | -11.4 | 101.0 | -29.2
Cc1ccc2c(CN(C)c3ccccc3)cc(=O)oc2c1 | -30.1 | 102.0 | -0.2
O=C1C2C3c4ccccc4C(c4ccccc43)C2C(=O)N1Cc1ccco1 (centres undefined) | 22.7* | 101.0 | -1.3
CCC(C)(C)C(=O)Nc1nnc(COC)s1 | 33.0* | 101.0 | 9.5
COC(=O)c1cc(C)sc1N | 8.0 | 100.0 | 94.9*
CN1CCN(c2ccc(NC(=O)c3cccc(Cl)c3)cc2)CC1 | -10.1 | 101.0 | 5.3
C=CCN1CNc2c(c(=O)[nH]c(=S)n2-c2cccc(C)c2C)C1 | 17.0 | 101.0 | 11.2
Cc1ccc(N(C(=O)c2cccc(C)c2)S(=O)(=O)c2ccc(Cl)cc2)cc1 | . | 103.0 | .
N#Cc1cc2c(=O)c3ccccc3oc2nc1-c1cc2ccccc2o1 | -1.7 | 109.0 | -6.6
Cc1cc(=O)oc2c(CN(C)C3CCCCC3)c(O)ccc12 | -6.7 | 103.0 | 114.3
COc1ccc(C(=O)n2c(=S)nc3cc(C)ccn32)cc1 | -16.0 | 79.0* | .
COc1cccc(-c2nn3c(Cn4cnc5ccccc54)nnc3s2)c1 | -49.3 | 66.0 | 117.5
CN(CCC#N)CC1Cc2ccccc2O1 (centres undefined) | 44.5* | 103.0 | -0.6
CCc1c(C)sc(NC(=O)C2CC3CCC2C3)c1C(=O)OC (centres undefined) | -7.5 | 88.0* | .
SMILES | Mtb MenB inh | PV pol inh | MbtI inh
Cc1ccc(NC(=O)NC(=O)CN2C(=O)C3CC=CCC3C2=O)c(C)c1 (centres undefined) | -20.6 | 103.0 | -8.2
Brc1cccc(-c2nnc3sc(CN4CCc5ccccc5C4)cn23)c1 | -16.3 | 98.0 | 50.4
O=C(O)c1ccccc1C(=O)c1ccc(-c2ccccc2)cc1 | 9.4 | 103.0 | 17.1
c1ccc(CNCCCN2CCOCC2)cc1 | -23.3 | 102.0 | -6.2
CNS(=O)(=O)c1ccc2ccccc2c1 | . | 101.0 | -1.8
CCOC(=O)c1cnc2ccccc2c1NCCc1ccccc1 | -1.0 | 100.0 | 40.5
C=CCn1c(SCC2CNC(c3ccc(N(C)C)cc3)O2)nnc1C1CCCCC1 (centres undefined) | -13.5 | 115.0 | 14.5
CCNC(=O)CSc1n[nH]c(-c2ccc(C)cc2)n1 | -21.9 | 105.0 | 8.1
COc1ccccc1C1CC(=O)N2CN(C3CCCCC3)CSC2=C1C#N (centres undefined) | -18.2 | 94.0 | 38.3
COc1ccccc1CC(=O)Nc1cccc(C)n1 | 39.8* | 100.0 | 0.6
Cc1ccccc1S(=O)Cc1ccc(C(=O)N2CCCC2)o1 (centres undefined) | -13.5 | 102.0 | 15.1
CN1CCCSC1=Nc1ccccc1F | -18.1 | 102.0 | -5.0
CCc1nnc(NC(=O)C2CCCO2)s1 (centres undefined) | -24.8 | 106.0 | 4.4
Cc1ccc(Cl)cc1NC(=O)Nc1cn(CC(C)C)c(=O)c2ccccc12 | . | 69.0* | .
Cc1cc(=O)[nH]c(O)c1C#N | 13.2 | 98.0 | 108.5
O=C(O)C1C2C=CC(C2)C1C(=O)N1CCC(Cc2ccccc2)CC1 (centres undefined) | . | . | -8.6
CN(CC(=O)N1CCCC1c1nc2ccccc2s1)S(=O)(=O)c1ccc(Cl)s1 (centres undefined) | -40.7 | 97.0 | -3.8
C=CCN1C(=O)C(C)(C)S/C1=N\S(=O)(=O)c1ccc(C)cc1 | -29.5 | 101.0 | -9.1
COc1cc(N2CCCC2)c(OC)cc1CO | . | . | 2.0
Cc1nc(C(=O)Oc2ccc(Cl)cc2)sc1C(=O)Oc1ccc(Cl)cc1 | -7.5 | 42.0* | 55.2
CNC(=O)c1sc(=S)n(-c2ccccc2)c1N | -14.3 | 100.0 | 66.0*
FC(F)(F)c1cccc(Nc2nc3nonc3nc2Nc2ccc(Cl)cc2)c1 | . | 114.0 | .
CCN(CC)C(=O)c1cc(-c2ccccc2)on1 | 33.8* | 102.0 | 7.2
Cc1nc2c3ccccc3nc(NNC(=O)CCC(=O)O)n2n1 | . | 105.0 | .
CCCn1c(N)nc2c1c(=O)[nH]c(=O)n2C | -33.9 | 101.0 | -16.1
SMILES | Mtb MenB inh | PV pol inh | MbtI inh
O=C(Cc1n[nH]c(=O)c2ccccc12)N/N=C/C=C/c1ccccc1 | -7.1 | 102.0 | 0.2
CC(C)CN1C(=O)c2ccc(C(=O)NCc3ccccn3)cc2C1=O | -3.9 | 100.0 | -14.8
O=C(Nc1cccc(N2C(=O)C=CC2=O)c1)c1cccs1 | -66.9 | 104.0 | 83.2
COC(=O)NCCSc1nnnn1-c1ccccc1 | 30.7* | 101.0 | 7.7
CCn1c(N)c(C(=O)c2cccc(S(=O)(=O)N(C)C3CCCCC3)c2)c(=O)[nH]c1=O | -5.1 | 104.0 | 7.7
CN(C)CCNc1ncnc2sc(-c3ccccc3)cc12 | -9.3 | 87.0* | 106.1
COC(=O)CSc1nccc(=O)[nH]1 | -1.1 | 101.0 | -7.0
O=C(OCn1nnc2ccccc2c1=O)C1CC(O)CN1S(=O)(=O)c1ccc(Cl)cc1 (centres undefined) | -9.1 | 99.0 | 28.9
Cc1ccc(S(=O)(=O)N(O)c2ccc(Cl)cc2)cc1 | . | 99.0 | 82.5*
O=C1C(=Nc2cccnc2)c2ccccc2N1Cc1ccccc1 | -19.0 | 107.0 | 8.2
NC(=O)CSc1nc2ccc(Cl)cc2[nH]1 | -3.1 | 105.0 | 5.3
NC(=O)c1cc(S(=O)(=O)NCc2ccc(Br)cc2)cs1 | . | 111.0 | .
COc1ccc(/C=C/C(=O)Nc2ccccc2)cc1 | 3.1 | 101.0 | 13.4
CC(=O)Nc1scc2c1c(=O)oc1ccccc12 | -16.7 | 103.0 | 11.2
CN(C)S(=O)(=O)c1ccc(S(=O)(=O)N2CCN(C=O)CC2)cc1 | 30.5* | 105.0 | 1.6
CCn1c(CCC(=O)O)nc2cc(S(N)(=O)=O)ccc21 | -65.1 | 64.0* | 91.7
CC(=O)c1ccc(N2CCN(C(=O)Nc3cn(CC(C)C)c(=O)c4ccccc34)CC2)cc1 | . | 76.0* | .
CC1=NN(c2nc3ccccc3[nH]2)C(=O)/C1=C/N(C)C | -7.6 | 101.0 | 37.0
NC1(N)OC(CN2C(=O)c3ccccc3C2=O)CS1 (centres undefined) | 5.7 | 101.0 | -5.2
N#CCCSc1nnc(-c2ccc(Br)cc2)n1CCc1ccccc1 | -31.8 | 99.0 | -9.8
